Reference: PubChem BioAssay (EPA / NIEHS)
Where “and” joins values, the source holds several entries; their conditions need not be identical. Identical values can stand only once. Some structures have more than one record in an assay (separate samples or runs), and their calls can disagree. Calls of active or inactive are those of the source. The calls were made as follows: active = hit-call score of the fitted dose curve at least 0.9, where 1 is the maximum; inactive = score below 0.9.

Legend:
[1] = read-out: Macrophage colony-stimulating factor (MCSF), CSF1 (gene 1435); test: BSK_hDFCGF_MCSF: BioMAP Diversity Plus: hDFCGF Assay for Macrophage colony-stimulating factor (MCSF) Biomarker Activity (AID 2283060); conditions: primary human foreskin fibroblasts; actives raise or lower the signal
Summary of the method: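 Human foreskin fibroblast primary cultures; M-CSF measured by ELISA 24 hours after chemical dosing. Bidirectional fitting relative to DMSO, with overt cytotoxicity tracked by parallel SRB total-protein staining (0.1% SRB, 10% TCA fixation, 560 nm).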

[2] = read-out: TIMP metallopeptidase inhibitor 1 (TIMP1), TIMP1 (gene 7076); test: BSK_hDFCGF_TIMP1: BioMAP Diversity Plus: hDFCGF Assay for TIMP metallopeptidase inhibitor 1 (TIMP1) Biomarker Activity (AID 2283062); conditions: primary human foreskin fibroblasts; actives raise or lower the signal
Summary of the method: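 Human foreskin fibroblast primary cultures dosed for 24 h; secreted/surface TIMP-1 quantified by ELISA. Bidirectional curve fitting against DMSO baseline; cytotoxicity tracked in parallel cultures by SRB total-protein staining.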

[3] = read-out: Monokine induced gamma interferon (MIG), CXCL9 (gene 4283); test: BSK_hDFCGF_MIG: BioMAP Diversity Plus: hDFCGF Assay for Monokine induced gamma interferon (MIG) Biomarker Activity (AID 2283063); conditions: primary human foreskin fibroblasts; actives raise or lower the signal
Summary of the method: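 MIG/CXCL9 measured by ELISA 24 h after dosing primary human skin fibroblasts. Activity fitted in both directions against DMSO controls. Cytotoxicity was checked in parallel cultures by SRB staining read at 560 nm.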

[4] = read-out: Matrix Metallopeptidase 1 (MMP1), MMP1 (gene 4312); test: BSK_hDFCGF_MMP1: BioMAP Diversity Plus: hDFCGF Assay for Matrix Metallopeptidase 1 (MMP1) Biomarker Activity (AID 2283064); conditions: primary human foreskin fibroblasts; actives raise or lower the signal
Summary of the method: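 MMP1 levels quantified by ELISA 24 h after dosing human dermal fibroblast cultures, with parallel SRB total-protein staining for overt cytotoxicity. Data fitted in both directions against DMSO baseline.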

[5] = read-out: Vascular cell adhesion molecule 1 (VCAM1), VCAM1 (gene 7412); test: BSK_hDFCGF_VCAM1: BioMAP Diversity Plus: hDFCGF Assay for Vascular cell adhesion molecule 1 (VCAM1) Biomarker Activity (AID 2283065); conditions: primary human foreskin fibroblasts; actives raise or lower the signal;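 as to AC50: VCAM-1 protein level quantified by ELISA after 24 h chemical exposure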
Summary of the method: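 Human foreskin fibroblast primary cells dosed with chemical, VCAM-1 measured by ELISA at 24 h. Bidirectional curve fitting relative to DMSO as negative control/baseline.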

[6] = read-out: Plasminogen activator inhibitor-1 (PAI1), SERPINE1 (gene 5054); test: BSK_hDFCGF_PAI1: BioMAP Diversity Plus: hDFCGF Assay for Plasminogen activator inhibitor-1 (PAI1) Biomarker Activity (AID 2283066); conditions: primary human foreskin fibroblasts; actives raise or lower the signal
Summary of the method: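 PAI-1 levels in human dermal foreskin fibroblasts were quantified by ELISA 24 h after dosing, with gain or loss analysed against DMSO. Overt cytotoxicity was checked by sulforhodamine B total-protein staining in parallel cultures.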

[7] = read-out: Intercellular Adhesion Molecule 1 (ICAM1), ICAM1 (gene 3383); test: BSK_KF3CT_ICAM1: BioMAP Diversity Plus: KF3CT Assay for Intercellular Adhesion Molecule 1 (ICAM1) Biomarker Activity (AID 2283067); conditions: primary human keratinocytes with fibroblasts; actives raise or lower the signal
Summary of the method: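 Human keratinocyte–foreskin fibroblast co-culture was treated for 24 h. Cell-surface ICAM-1 was quantified by ELISA, fitted bidirectionally relative to DMSO. Cytotoxicity was checked in parallel cultures by SRB total-protein staining.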

[8] = read-out: Interferon-gamma inducible Protein 10 (IP10), CXCL10 (gene 3627); test: BSK_KF3CT_IP10: BioMAP Diversity Plus: KF3CT Assay for Interferon-gamma inducible Protein 10 (IP10) Biomarker Activity (AID 2283068); conditions: primary human keratinocytes with fibroblasts; actives raise or lower the signal
Summary of the method: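 In a primary skin co-culture of keratinocytes and fibroblasts, IP-10 is quantified by ELISA at 24 h after dosing. SRB staining of parallel wells monitors overt toxicity. Curves are fitted both directions against DMSO.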

[9] = BSK_KF3CT_SRB: Viability Assessment in the BioMAP Diversity Plus: KF3CT Assay (AID 2283069); conditions: primary human keratinocytes with fibroblasts;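 also: read 24 h after compound addition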
Summary of the method: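 Cytotoxicity was gauged by SRB staining (0.1% SRB, 10% TCA fixation, 560 nm) of parallel cultures at 24 h. The cells were primary human skin keratinocytes co-cultured with fibroblasts, and activity was fitted in both directions against DMSO.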

[10] = read-out: Interleukin-1 alpha (IL1a), IL1A (gene 3552); test: BSK_KF3CT_IL1a: BioMAP Diversity Plus: KF3CT Assay for Interleukin-1 alpha (IL1a) Biomarker Activity (AID 2283070); conditions: primary human keratinocytes with fibroblasts; actives raise or lower the signal
Summary of the method: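 IL-1a was detected by ELISA 24 h after chemical treatment of a co-culture of human skin keratinocytes and foreskin fibroblasts. Gain or loss of signal was fitted against the DMSO baseline.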

[11] = read-out: TIMP metallopeptidase inhibitor 2 (TIMP2), TIMP2 (gene 7077); test: BSK_KF3CT_TIMP2: BioMAP Diversity Plus: KF3CT Assay for TIMP metallopeptidase inhibitor 2 (TIMP2) Biomarker Activity (AID 2283071); conditions: primary human keratinocytes with fibroblasts; actives raise or lower the signal
Summary of the method: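 TIMP-2 measured by ELISA at 24 h in human keratinocyte/fibroblast primary co-cultures exposed to chemicals. Both increases and decreases were fitted against DMSO. Parallel cultures were stained with SRB for total protein as an overt-cytotoxicity check.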

[12] = read-out: C-C motif chemokine 2 (Homo sapiens) (UniProt P13500); test: BSK_KF3CT_MCP1: BioMAP Diversity Plus: KF3CT Assay for Monocyte Chemoattractant Protein 1 (MCP1/CCL2) Biomarker Activity (AID 2283073); conditions: primary human keratinocytes with fibroblasts; actives raise or lower the signal
Summary of the method: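 Human keratinocyte–foreskin fibroblast co-culture; MCP-1 measured by ELISA 24 h after dosing. Bidirectional fit vs DMSO; cytotoxicity tracked by SRB total protein in parallel cultures.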

[13] = read-out: Matrix Metallopeptidase 9 (MMP9), MMP9 (gene 4318); test: BSK_KF3CT_MMP9: BioMAP Diversity Plus: KF3CT Assay for Matrix Metallopeptidase 9 (MMP9) Biomarker Activity (AID 2283074); conditions: primary human keratinocytes with fibroblasts; actives raise or lower the signal;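 as to AC50: MMP9 protein level quantified by ELISA in the co-culture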
Summary of the method: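 MMP-9 quantified by ELISA after 24 h chemical treatment of primary human skin keratinocyte/fibroblast co-cultures; gain or loss fitted against DMSO, with parallel SRB staining (0.1% SRB, 560 nm) for overt cytotoxicity.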

[14] = read-out: urokinase plasminogen activator (uPA), PLAU (gene 5328); test: BSK_KF3CT_uPA: BioMAP Diversity Plus: KF3CT Assay for urokinase plasminogen activator (uPA) Biomarker Activity (AID 2283075); conditions: primary human keratinocytes with fibroblasts; actives raise or lower the signal
Summary of the method: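 ELISA read-out of uPA 24 h after dosing human skin keratinocytes co-cultured with foreskin fibroblasts. Signal change fitted both ways relative to DMSO; sulforhodamine B on parallel cultures marks overt cytotoxicity.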

CD40, CD40 (gene 958) = test: BSK_LPS_CD40: BioMAP Diversity Plus: LPS Assay for CD40 Biomarker Activity (AID 2283076); conditions: primary human HUVEC with PBMC; actives raise or lower the signal
Summary of the method: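 HUVEC plus PBMC co-culture stimulated with LPS; CD40 quantified by ELISA 24 h after compound dosing. Fitting was bidirectional relative to DMSO. SRB staining of parallel cultures flagged overt cytotoxicity.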

[15] = read-out: E-selectin (Homo sapiens) (UniProt P16581); test: BSK_LPS_Eselectin: BioMAP Diversity Plus: LPS Assay for Eselectin Biomarker Activity (AID 2283077); conditions: primary human HUVEC with PBMC; actives raise or lower the signal
Summary of the method: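 Human umbilical vein endothelial cells co-cultured with PBMC under LPS stimulation; cell-surface E-selectin measured by ELISA 24 h after dosing. Change in either direction versus DMSO, with SRB total-protein staining in parallel cultures for cytotoxicity.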

[16] = read-out: Interleukin-8 (IL8), CXCL8 (gene 3576); test: BSK_LPS_IL8: BioMAP Diversity Plus: LPS Assay for Interleukin-8 (IL8) Biomarker Activity (AID 2283078); conditions: primary human HUVEC with PBMC; actives raise or lower the signal
Summary of the method: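 Human umbilical vein endothelial cells co-cultured with PBMC, LPS-stimulated, exposed to compound for 24 h. IL-8 quantified by ELISA; fitted in both directions against DMSO, with SRB total-protein staining of parallel cultures for cytotoxicity.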

[17] = BSK_LPS_SRB: Viability Assessment in the BioMAP Diversity Plus: LPS Assay (AID 2283079); conditions: primary human HUVEC with PBMC;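 also: total protein by sulforhodamine B absorbance as a cytotoxicity measure; measured one day after compound addition; fitted in both directions against DMSO so loss or gain of signal counts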
Summary of the method: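 Co-culture of human umbilical vein endothelial cells and PBMC, read 24 h after dosing. Total protein by 0.1% SRB staining after 10% TCA fixation, absorbance at 560 nm; bidirectional fit against DMSO.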

Measured: AC50

E-selectin (Homo sapiens), sequence (P16581 whole entry, looked up): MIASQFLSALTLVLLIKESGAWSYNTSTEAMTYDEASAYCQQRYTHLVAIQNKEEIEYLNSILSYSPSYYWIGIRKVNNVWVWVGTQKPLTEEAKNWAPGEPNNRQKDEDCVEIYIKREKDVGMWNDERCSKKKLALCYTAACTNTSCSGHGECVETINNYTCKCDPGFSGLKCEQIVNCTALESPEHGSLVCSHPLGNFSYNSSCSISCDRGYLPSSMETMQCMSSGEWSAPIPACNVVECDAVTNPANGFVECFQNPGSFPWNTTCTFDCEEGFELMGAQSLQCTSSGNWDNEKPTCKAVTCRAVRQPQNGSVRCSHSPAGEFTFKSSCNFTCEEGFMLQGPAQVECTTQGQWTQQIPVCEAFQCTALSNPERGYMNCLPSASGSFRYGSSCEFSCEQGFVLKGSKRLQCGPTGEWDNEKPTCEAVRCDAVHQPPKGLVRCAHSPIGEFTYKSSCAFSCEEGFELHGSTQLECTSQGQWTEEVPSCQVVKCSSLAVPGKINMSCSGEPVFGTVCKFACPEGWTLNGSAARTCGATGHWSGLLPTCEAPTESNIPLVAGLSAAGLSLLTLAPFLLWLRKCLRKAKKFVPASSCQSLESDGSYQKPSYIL

CCOCCOC(C)=O
inactive: all assays above

N#Cc1ccc(N(CC(N)=O)CC(F)(F)F)cc1C(F)(F)F
not listed: [17]
inactive: all other assays above

O=C(O)C(F)(F)C(F)(F)C(F)(F)C(F)(F)C(F)(F)C(F)(F)C(F)(F)C(F)(F)C(F)(F)F
active: [1] 30.4 µM and 21.9 µM and 21.6 µM | [2] 35 µM and 22.2 µM and 39.3 µM | [3] 33 µM and 36.5 µM and 37.9 µM | [4] 33.3 µM and 26.9 µM and 40.3 µM | [5] 31.2 µM and 17.9 µM and 19.4 µM | [6] 33.1 µM and 38.3 µM and 47 µM | [7] 36.7 µM and 45.8 µM and 54.9 µM | [8] 17.3 µM and 46.9 µM and 40.5 µM | [9] 33.1 µM and 50.3 µM and 50.8 µM | [10] 33.5 µM and 47.2 µM and 46.8 µM | [11] 31 µM and 45 µM and 44.7 µM | [12] 22.7 µM and 27.9 µM and 18.5 µM | [13] 20 µM and 30.2 µM and 27.5 µM | [14] 31.4 µM and 55 µM and 50.7 µM | CD40, CD40 (gene 958) 30 µM and 49.1 µM | [15] 53.8 µM and 51 µM | [16] 46.1 µM and 46.7 µM
inactive: CD40, CD40 (gene 958) | [15] | [16]

CCC(=O)O[C@H]1CC[C@H]2[C@@H]3CCC4=CC(=O)CC[C@]4(C)[C@H]3CC[C@]12C
inactive: [12]
active: [1] 31.3 µM | [2] 33.8 µM | [3] 36.9 µM | [4] 35.9 µM | [5] 31.4 µM | [6] 39.1 µM | [7] 37.5 µM | [8] 32.1 µM | [9] 36.3 µM | [10] 32.7 µM | [11] 30.7 µM | [13] 32.4 µM | [14] 32.5 µM | CD40, CD40 (gene 958) 28 µM | [15] 29.4 µM | [16] 26.5 µM

CO/C=C(/C(=O)OC)c1ccccc1COc1cccc(C(F)(F)F)n1
active: [1] 7.27 µM | [4] 6.92 µM | [6] 11.1 µM | [13] 12.7 µM | CD40, CD40 (gene 958) 18.3 µM | [15] 7.16 µM | [16] 3.06 µM
not listed: [17]
inactive: all other assays above

COS(=O)(=O)OC
not listed: [17]
inactive: all other assays above

Clc1ccc(Cl)cc1
not listed: [17]
inactive: all other assays above
